Bioassay records (PubChem BioAssay)
A selection: hits, their analogues and other compounds. The true share with any hit is near 2.9%.
EBV LMP1 NFkB – Epstein-Barr LMP1 NF-kappaB reporter inhibition | LMP1-induced NF-kappaB luciferase reporter cells, luminescence | inhibition, % at 12.5 µM | 0.69% of 350,000 active; in the data active means inhibition above about 41%;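 further: 0% = neutral control wells and 100% = reference inhibitor control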
CF NFkB block – blocks PAF-induced NF-kB reporter in cystic fibrosis cells; KKLEB NF-kB-GFP reporter, GFP fluorescence overnight; inhibition, % at 5 µM; 0.86% of 360,000 active; AID 588850;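 active means at least 50% inhibition at 5 µM, scaled per plate between neutral and stimulator controls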;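 further: PAF is a Pseudomonas aeruginosa culture filtrate used as stimulus; plate controls were PAF-stimulated DMSO wells for no effect and unstimulated DMSO wells for full effect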
Shn3 3UTR inh – Schnurri-3 reporter inhibition in Clone20 osteoblasts; AID 588674; inhibition, % at 12.5 µM; 0.52% of 360,000 active; Clone20 osteoblast Shn3 3'UTR firefly luciferase, 24 h;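 active means mean inhibition of at least 75% with every replicate also reaching 75%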;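 further: 0% = median of neutral control wells and 100% = pilot-screen positive control compound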
KKLEB tox – CF airway cell cytotoxicity counter-screen; 0.36% of 360,000 active; activity change (cytotoxicity), % at 5 µM; KKLEB CF airway cells viability, ATPlite luminescence, overnight; hits give low values; cells stimulated with P. aeruginosa culture filtrate;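 active means corrected activity change at or below -50% at 5 µM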
Peg3 promoter – inhibitors of Peg3 promoter; inhibition, % at 20 µM; HeLa PEG-Prom luciferase reporter, luminescence, overnight; 1.7% of 360,000 active;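 active means inhibition of at least 50% at 20 µM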
HIF-2a block – HIF-2a inhibition; 0.72% of 360,000 active; 786-0 RCC cells HIF-2a reporter, luciferase luminescence, overnight; inhibition, % at 18.8 µM; AID 624352;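 active means inhibition of the luminescence signal of 40% or more relative to plate controls, in a single-dose primary screen at 18.75 µM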
CF NFkB conf – confirmation of cystic fibrosis induced NF-kB inhibitors. 64% of 1,300 active. AID 602472. KKLEB CF airway cells, PAF-induced NF-kB-GFP fluorescence, overnight. inhibition, % at 5 µM. shares compounds with CF NFkB block; in the data active means inhibition above about 40%;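 further: stimulus PAF is a Pseudomonas aeruginosa filtrate and not platelet activating factor; plate controls were DMSO wells with stimulus for no effect and unstimulated DMSO wells for full effect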
Numbers without * were called inactive; . = no result given.

SMILES	EBV LMP1 NFkB	CF NFkB block	Shn3 3UTR inh	KKLEB tox	Peg3 promoter	HIF-2a block	CF NFkB conf
COc1cccc(/C=N/NC(=O)CN2CC(c3ccccc3)CC2=O)c1O (stereo unspecified)	7	-18	9	1	22	-4	.
COc1ccc(S(=O)(=O)N(C(C)=O)c2ccc(OC(C)=O)c3ccccc23)cc1[N+](=O)[O-]	-3	79*	10	-17	17	14	102*
CCOC(=O)c1cc(OC)c2cccc(CN3CCC(C)(C(=O)NCCOC)C3)c2c1 (stereo unspecified)	.	-5	-6	-4	15	-3	.
O=C(NCCCSc1ccccc1)c1cc(Cl)ccc1O	-3	58*	21	-39	36	-22	76*
O=C(NCCc1ccc(F)cc1)c1coc(=O)c(Br)c1	-20	81*	-11	18	48	13	83*
CN=C1S/C(=C\c2ccc(O)c(OC)c2)C(=O)N1C	.	20	.	-5	-210	-216	.
CCOc1ccccc1N1CCN(C(=O)c2cc(-c3cc(OC)ccc3OC)nc3ccccc23)CC1	6	65*	6	-6	44	12	63*
CCCc1nnc(NC(=O)c2nc(S(=O)(=O)Cc3ccc(C)cc3)ncc2Cl)s1	22	90*	91*	-33	103*	-1	91*
NC(=O)c1nsc(C(=O)N(c2ccccc2)C(C(=O)NCc2ccc(F)cc2)c2ccc(O)cc2)c1N (stereo unspecified)	5	52*	5	-10	55*	20	74*
Fc1cccc2sc(Nc3nnc(-c4ccccc4)o3)nc12	-4	-2	-18	4	-184	-172	.
COc1ccc(NC(=O)c2ccc3c(c2)NC(=O)CS3)cc1	-13	8	-36	-17	-135	-168	.
O=P(COCCCCCOCP(=O)(c1ccccc1)c1ccccc1)(c1ccccc1)c1ccccc1	-4	-10	29	4	22	-2	.
CCN(Cc1ccccc1)c1ccc(/C=C(\C#N)c2ccccn2)cc1	-48	-5	-43	9	-319	-267	.
O=C(NC1CCCCC1)c1ccc([N+](=O)[O-])o1	-16	32	-16	-14	47	13	.
CCOC(=O)c1[nH]c2c(c1C)C(=O)CC(c1ccco1)C2 (stereo unspecified)	2	57*	11	-19	-27	10	80*
COc1ccc(-c2nc(N3CCOCC3)nc3n[nH]c(N)c23)cc1	14	69*	26	-26	22	29	56*
c1cncc(-c2ccc3ncnc(NCc4ccc5c(c4)OCO5)c3c2)c1	1	55*	6	-13	18	19	65*
CN(C)C=Nc1c(C(=O)c2ccccc2)sc2nccc(N(C)C)c12	16	53*	-16	-4	-25	-2	57*
CCC(C(=O)Nc1cccnc1)n1c(=O)[nH]c2ccccc2c1=O (stereo unspecified)	-2	-6	-10	0	-2	10	.
NC(=O)C1CCCN(C(=O)c2ccc(Cl)c(S(=O)(=O)N3CCc4ccccc43)c2)C1 (stereo unspecified)	1	-10	35	2	16	6	.
CN(/N=C/c1ccc(O)cc1O)c1ncc(C(F)(F)F)cc1Cl	3	14	-7	-13	-25	0	.
COC(=O)C(C(=O)OC)C(CC(=O)c1ccc(C)cc1)c1cc(OC)c(OC)c(OC)c1 (stereo unspecified)	0	-1	4	0	21	16	.
C=CC[C@@H](CC(=O)N(CCO)Cc1ccccc1)C(=O)NC[C@H](OC(=O)[C@@H](CC=C)Cc1ccc(F)cc1)c1ccccc1	14	73*	18	-4	71*	-12	92*
CC1CCc2c(sc(NC(=O)CSc3nc(N)cc(=O)[nH]3)c2C(N)=O)C1 (stereo unspecified)	6	-16	21	-4	-14	10	.
CC(C)Nc1ncnc2ccc(Br)cc12	37	70*	78	-7	26	28	85*
SMILES	EBV LMP1 NFkB	CF NFkB block	Shn3 3UTR inh	KKLEB tox	Peg3 promoter	HIF-2a block	CF NFkB conf
CC(=O)Oc1ccc(N(C(C)=O)S(=O)(=O)c2ccccc2)c2ccccc12	0	69*	19	0	6	13	10
O=c1cc2[nH]c3ccccc3c(=O)n2nc1-c1ccccc1	-8	-19	2	18	-195	-180	.
CNC(=O)c1ccc(NC(=O)C2CCN(c3ncnc4sc(C)c(C)c34)CC2)cc1	15	60*	26	-18	22	35	60*
CC1(C)CC(N2CCCC2)=CC(=[N+]2CCCCCC2)C1	8	2	84	-3	8	14	.
COc1ccc(C(=O)NCc2ccccc2CN2CCCC2)cc1S(=O)(=O)Nc1ccc(C)cc1	7	3	-4	-17	17	5	.
CCOCCCNC(=O)c1cc2c(-c3ccc(Cl)cc3)nn(C)c2s1	-5	-36	16	-15	11	18	.
COc1ccccc1Cn1c(=O)c2ccccc2n2c(Sc3ncnc4sccc34)nnc12	13	72*	58	-31	26	24	48*
O=C(COC(=O)/C=C/c1ccccc1)NC(=O)NCc1ccccc1	-1	-3	-7	8	15	8	.
CCOC(=O)/C=C/C(=O)Nc1cc(S(=O)(=O)Nc2ccc(OC)cc2)ccc1N1CCOCC1	-21	63*	10	-9	27	-16	36
Nc1c(N(CCC2=CCCCC2)C(=O)CCCOc2ccccc2)c(=O)[nH]c(=O)n1Cc1ccccc1	0	6	25	-4	13	11	.
CC(C)C[C@H]1CNC(=S)N1C[C@H]1CCCN1C[C@H](Cc1ccc(O)cc1)N1C[C@H](CC(C)C)N(CCc2ccccc2)C1=S	.	56*	6	-16	8	-18	22
CCN1CCN(C(c2ccccn2)c2c(NC(=O)c3ccccc3)sc(C)c2C)CC1 (stereo unspecified)	11	7	-18	-5	-10	-47	.
Cc1ccc2nc(N/N=C\c3ccc([N+](=O)[O-])o3)nc(-c3ccccc3)c2c1	13	-27	-5	14	3	-44	.
Cc1cc(C)c(C)c(S(=O)(=O)N2CCCCC2C(=O)O)c1C (stereo unspecified)	-2	0	21	10	15	24	.
Cc1ccc(-c2nc3ccccc3n2C(C)C(=O)NC(C)(C)C)cc1 (stereo unspecified)	.	.	.	.	.	-36	.
O=C(/C=C/c1ccccc1O)c1ccccc1	-3	-18	-23	-8	-24	-38	.
Cc1c(N=C2N=C(NC(=O)Nc3ccc(Cl)cc3)c3ccccc32)c(=O)n(-c2ccccc2)n1C	5	51*	3	-41	19	1	18
COc1ccc(NC2CCCN(C(=O)c3ccccc3N3CCOCC3)C2)cc1OC (stereo unspecified)	-3	-4	3	-1	8	31	.
CN(CCOc1ccccc1)CC(=O)Nc1ccc(Cl)cc1[N+](=O)[O-]	0	6	13	-12	17	-8	.
O=[N+]([O-])c1cc([N+](=O)[O-])c2oc(-c3ccccc3)c(Br)c2c1O	2	50*	1	-22	21	-16	87*
